# Screens: PubChem BioAssay, National Center for Advancing Translational Sciences (NCATS)
# Sampled rows, rich in hits. Any-hit rate of the full collection: about 2.4%.
# A549 tox-1 – counter-screen for Nrf2 inhibitors: cytotoxicity in A549 cells; actives 0.16% (n = 390,000); A549 ARE-Fluc cells, CellTiter-Fluor viability, 18-24 h; Potency, µM (series often up to 46 µM), inactives show top-dose activity change, negative = cytotoxicity, usual class: inhibitors; note: % is set by controls: 0 for no effect and ±100 for the full control effect
#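 A549 ARE_Fluc cells in 5% FBS OPTI-MEM were exposed to compounds in concentration-response for 18-24 h at 37 deg C. Viability was read by CellTiter-Fluor fluorescence (Ex 405/Em 525) after 30 min, before the luciferase read.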
# Nrf2 ARE act – activators of Nrf2 (ARE) signaling; AREc32 ARE-luciferase reporter (MCF7-derived line), luminescence, 24 h; Potency, µM (doses to about 46.1 µM), for the others: at the top dose activation, actives largely listed as activators; actives 0.31% (n = 410,000); AID 624171; note: % of control where 0% means no effect; nearly all actives have a fitted effect of over 65% in size
#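 Each well held 1000 AREc32 cells, which were incubated with compound for 24 hr at 37 deg C after overnight attachment, and ARE reporter activity was quantified by firefly luciferase luminescence.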
# PINK1 expr mod – modulators of PINK1 expression; AID 624263; actives 0.2% (n = 410,000); Potency, µM (top dose mostly 76.6 µM), for the others: at the highest dose activation (PINK1 increase), most hits filed as activators; PINK1 immunofluorescence, high-content cytometry, 24 h; active = well fitted activation curve with a large enough effect; inconclusive = small, poorly fitted or top-dose-only effect; cell line not stated here; note: % of control where 0% means no effect; nearly all actives have a fitted effect of over 65% in size
#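 Compound titrations (5 concentrations, 24 h) on a stable cell line; DMSO and CCCP controls. Endpoint: fixed-cell PINK1 immunofluorescence with mitochondrial, cell and nuclear markers, scanned by microplate cytometer.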
# Epigenetic derep – regulators of epigenetic silencing causing reporter derepression in mouse cells; AID 1865; murine LDR cells, GFP reporter derepression, 30 h; actives 0.2% (n = 280,000); Potency, µM (top dose mostly 53.9 µM), for the others: at the highest dose GFP activation, hits mostly activators; note: % of control where 0% means no effect; nearly all actives have a fitted effect of over 60% in size
#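 GFP-positive cell count by laser-scanning cytometry (objects 20–120 um) after 30 h, 37 C compound exposure of murine LDR cells; reporter is CMV-GFP integrated at a silenced locus, inducible by HDAC or DNMT inhibitors.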
# Nrf2 inh – blocks Nrf2 signaling. A549 ARE-Fluc reporter, luciferase luminescence, 18-24 h. Potency, µM (series often up to 46 µM), inactives show top-dose activity change, negative = inhibition, most hits filed as inhibitors. actives 2.1% (n = 360,000); note: % is set by controls: 0 for no effect and ±100 for the full control effect; nearly all actives have a fitted effect of over 60% in size
#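 Nrf2 activity is the BugLite luminescence, read 15 min after reagent at room temperature, following CellTiter-Fluor cytotoxicity readout (30 min, 37C). Compound titrations were applied for 18-24 h to 5000 A549 ARE_Fluc cells/well in 5% FBS OPTI-MEM.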
# FLuc counter 3 – blocks purified firefly luciferase in Nrf2 counterscreen; shares compounds with Nrf2 inh; purified firefly luciferase, luminescence inhibition; Potency, µM (titrated, usually from 57.5 µM), inactives show at the highest dose activity change, negative = inhibition, usual class: inhibitors; actives 4% (n = 1,400); note: % is set by controls: 0 for no effect and ±100 for the full control effect; nearly all actives have a fitted effect of over 65% in size
# Target sequence (P08659 whole entry, looked up): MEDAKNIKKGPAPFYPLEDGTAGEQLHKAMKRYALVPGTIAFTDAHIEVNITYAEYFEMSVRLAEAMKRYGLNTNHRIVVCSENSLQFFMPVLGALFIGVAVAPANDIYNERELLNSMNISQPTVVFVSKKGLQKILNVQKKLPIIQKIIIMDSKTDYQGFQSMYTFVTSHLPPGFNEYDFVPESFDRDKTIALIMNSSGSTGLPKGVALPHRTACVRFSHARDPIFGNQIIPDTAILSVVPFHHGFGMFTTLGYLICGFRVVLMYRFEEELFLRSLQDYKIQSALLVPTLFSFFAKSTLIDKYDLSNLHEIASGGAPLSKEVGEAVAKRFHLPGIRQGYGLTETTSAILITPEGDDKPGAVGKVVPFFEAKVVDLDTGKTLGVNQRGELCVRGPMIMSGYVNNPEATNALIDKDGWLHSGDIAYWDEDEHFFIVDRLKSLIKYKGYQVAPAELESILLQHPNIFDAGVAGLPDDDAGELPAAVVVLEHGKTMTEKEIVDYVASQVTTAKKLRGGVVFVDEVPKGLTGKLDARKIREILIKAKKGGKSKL
# A549 tox-2 – A549 cytotoxicity, Nrf2 inhibitor counterscreen; actives 2% (n = 1,400); A549 ARE-Fluc cells, cytotoxicity counterscreen; AID 720523; shares compounds with Nrf2 inh; Potency, µM (titrated, usually from 46.1 µM), for the others: top-dose activity change, negative = cytotoxicity, most hits filed as inhibitors;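 note: cells exposed to compounds for 18 to 24 hours; % is set by controls: 0 for no effect and ±100 for the full control effect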
# ARE-Fluc inh – Nrf2 inhibition confirmed, A549 ARE-luciferase. shares compounds with Nrf2 inh. A549 ARE-firefly luciferase reporter, luminescence. actives 74% (n = 1,400). Potency, µM (titrated, usually from 46.1 µM), without a hit: top-dose activity change, negative = inhibition, most hits filed as inhibitors; note: % is set by controls: 0 for no effect and ±100 for the full control effect; nearly all actives have a fitted effect of over 65% in size
# Starred values were filed as active, the others as inactive; ? = inconclusive; . = not tested or not shown; [ ] = remark or other dose. Unless noted, calls come from the whole dose curve; as a rule, active = well fitted curve in the direction sought with a large enough effect; inconclusive = small, poorly fitted or top-dose-only effect, or another doubt; inactive = no such curve, though single readings can be large; an effect the other way counts as inactive or inconclusive. Potency is the fitted concentration of half-maximal effect.
SMILES,A549 tox-1,Nrf2 ARE act,PINK1 expr mod,Epigenetic derep,Nrf2 inh,FLuc counter 3,A549 tox-2,ARE-Fluc inh
CN(Cc1ccc(Cl)c(Cl)c1)C(=O)c1cccc(S(=O)(=O)N2CCN(Cc3ccccc3)CC2)c1,-20%,0%,-2%,.,9.2µM*,-2%,-24%,?
Cc1ccc(NC(=O)CN2C(=O)N/C(=C/c3cc(C)n(-c4ccc(C(=O)O)cc4)c3C)C2=O)cc1,-3%,0%,0%,1%,21%,.,.,.
Cc1ccc(S(=O)(=O)N2CCC(n3c(C)nc4cccnc43)CC2)c(C)c1,-11%,5%,0%,0%,9.2µM*,-2%,-9%,.
CCn1cc(/C=C/c2cc[n+](C)cc2)c2ccccc21,-21%,3%,28µM*,.,1.8µM*,0%,?,1.8µM*
O=S(=O)(Nc1ccc(Cc2ccncc2)cc1)c1ccc(Cl)cc1,-16%,1%,4%,1%,9.2µM*,0%,-1%,16µM*
Cc1ccccc1NC(=O)c1c(NC(=O)c2ccccc2)sc2c1CCC2,1%,3%,1%,-1%,10%,.,.,.
C=CCn1cc(/C=C/c2cc[n+](C)cc2)c2ccccc21,?,8%,45µM*,.,2.3µM*,1%,-29%,1.8µM*
COC(=O)c1ccc(C2C=C(c3ccc(Cl)cc3)Nc3nc4ccccc4n32)cc1 (configuration not stated),5%,12%,6%,-1%,.,.,.,.
O=C(COc1ncnc2ccc(Br)cc12)Nc1ccc(N2CCOCC2)cc1,-1%,0%,-4%,1%,-13%,.,.,.
COc1ccc(NC(=O)c2ccccc2SC)cc1OC,12%,0%,1%,2%,.,.,.,.
CC(C)n1cc(/C=C/c2cc[n+](C)cc2)c2ccccc21,?,0%[9.22 µM],40µM*,.,2.3µM*,2%,?,6.5µM*
CCOC(=O)N1CCC(NC(=O)c2cc(C(=O)Nc3cccc(C(F)(F)F)c3)ccc2CO)CC1,?,5%,0%,4%,5.8µM*,2%,-9%,16µM*
CCCn1c(NC(=O)c2cccc(S(=O)(=O)N3CCCC3)c2)nc2ccccc21,?,-2%,7%[38.3 µM],-1%,7.3µM*,-13%,?,7.3µM*
CC(Nc1ncnc2sccc12)c1ccccc1 (configuration not stated),-7%,0%,0%,.,1.6µM*,0%,0%,1.5µM*
CCOc1cc(/C=N/NC(=O)c2cc(-c3cccc(OC)c3)n[nH]2)ccc1O,.,.,.,12%,.,.,.,.
Oc1cc(-c2nc3ccccc3s2)cc2c1OCCN(Cc1cn[nH]c1-c1ccc(Cl)cc1)C2,.,.,0%,.,.,.,.,.
CC(O)(COc1ccccc1)c1ccc2c(c1)CN(Cc1cccc3cccnc13)CCO2 (configuration not stated),.,.,0%,.,.,.,.,.
